Laboratory results reported in PubChem BioAssay AID1159580 (chemical genetic matrix, 2015).
Out of some 5,500 compounds screened, about 2,000 (36%) were called active. About 18% were inconclusive and are not listed. No stated cut-off is given here; in the data, active means normalized growth mostly below about 0.91 (no sharp cut-off); inconclusive means no clear call, values can overlap the other calls; inactive means mostly above about 0.92. This is one part of the list.

Assay: chemical genetic growth profiling, strain panel (AID 1159580);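 further: tested at 20 µM; growth read once vehicle control cultures reached saturation at 30 °C; 1 = growth at the plate median or of vehicle wells; lower values mean less growth of the strain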
Conditions: S. cerevisiae deletion strains, growth OD

Measured: normalized growth

CCN(CC)CCOCCOC(=O)C1(c2ccccc2)CCCC1
inactive: locus YAL013W, strain DEP1, hits give low values 0.986 | locus YAL021C, strain ccr4, hits give low values 0.986 | locus YAL026C, strain drs2, hits give low values 0.995 | locus YAL030W, strain snc1, hits give low values 0.992 | locus YAL040C, strain CLN3, hits give low values 0.988 | locus YBL061C, strain skt5, hits give low values 0.996 | locus YBR009C, strain hhf1, hits give low values 0.997 | locus YBR023C, strain chs3, hits give low values 0.987 | locus YBR171W, strain sec66, hits give low values 0.987 | locus YBR231C, strain swc5, hits give low values 0.982 | locus YBR279W, strain paf1, hits give low values 0.995 | locus YCL011C, strain gbp2, hits give low values 0.99 | locus YCL016C, strain dcc1, hits give low values 0.998 | locus YCL061C, strain MRC1 (second series), hits give low values 0.994 | locus YCL061C, strain MRC1, hits give low values 0.989 | locus YCL069W, strain vba3, hits give low values 0.994 | locus YCR088W, strain abp1, hits give low values 0.981 | locus YDL005C, strain med2, hits give low values 0.988 | locus YDL040C, strain nat1, hits give low values 0.998 | locus YDR001C, strain nth1, hits give low values 0.999 | locus YDR069C, strain doa4, hits give low values 0.984 | locus YDR137W, strain rgp1, hits give low values 0.981 | locus YDR150W, strain NUM1, hits give low values 0.995 | locus YDR159W, strain sac3, hits give low values 0.99 | locus YDR195W, strain ref2 0.966 | locus YDR297W, strain sur2, hits give low values 0.989 | locus YDR334W, strain swr1, hits give low values 0.995 | locus YDR335W, strain msn5, hits give low values 0.996 | locus YDR392W, strain spt3, hits give low values 1.01 | locus YEL003W, strain gim4, hits give low values 0.999 | locus YEL037C, strain rad23, hits give low values 0.999 | locus YEL061C, strain CIN8 (second series), hits give low values 0.999 | locus YER002W, strain NOP16, hits give low values 1 | locus YER015W, strain faa2, hits give low values 0.992 | locus YER016W, strain bim1, hits give low values 0.995 | locus YER111C, strain swi4, hits give low values 0.985 | locus YER155C, strain BEM2 (second series), hits give low values 0.992 | locus YFR010W, strain ubp6, hits give low values 1 | locus YGL167C, strain pmr1, hits give low values 0.991 | locus YGL173C, strain kem1, hits give low values 0.999 | locus YGL227W, strain vid30, hits give low values 0.981 | locus YGL240W, strain doc1, hits give low values 0.998 | locus YGL253W, strain hxk2, hits give low values 0.989 | locus YGR078C, strain PAC10, hits give low values 0.972 | locus YGR229C, strain SMI1, hits give low values 0.979 | locus YHR013C, strain ard1, hits give low values 0.969 | locus YHR027C, strain rpn1, hits give low values 0.996 | locus YHR030C, strain SLT2, hits give low values 0.967 | locus YHR079C, strain IRE1, hits give low values 0.975 | locus YHR142W, strain chs7, hits give low values 0.99 | locus YJL092W, strain hpr5, hits give low values 0.997 | locus YJL095W, strain BCK1 (second series), hits give low values 0.992 | locus YJL095W, strain BCK1, hits give low values 0.966 | locus YJL115W, strain asf1, hits give low values 0.996 | locus YJL129C, strain trk1, hits give low values 0.994 | locus YJL154C, strain vps35, hits give low values 0.998 | locus YJL164C, strain tpk1, hits give low values 0.977 | locus YJL166W, strain qcr8, hits give low values 0.997 | locus YJL187C, strain SWE1, hits give low values 0.996 | locus YJR066W, strain TOR1, hits give low values 0.917 | locus YJR075W, strain HOC1, hits give low values 0.99 | locus YKL160W, strain elf1, hits give low values 1 | locus YKR026C, strain gcn3, hits give low values 0.98 | locus YKR091W, strain srl3, hits give low values 0.992 | locus YLL001W, strain dnm1, hits give low values 0.994 | locus YLL026W, hits give low values 0.99 | locus YLL041C, strain sdh2, hits give low values 1 | locus YLR027C, strain aat2, hits give low values 0.993 | locus YLR113W, strain HOG1, hits give low values 0.931 | locus YLR221C, strain rsa3, hits give low values 0.987 | locus YLR258W, strain gsy2, hits give low values 0.979 | locus YLR262C, strain YPT6 (second series), hits give low values 0.947 | locus YLR320W, strain mms22, hits give low values 0.99 | locus YLR342W, strain FKS1, hits give low values 0.987 | locus YLR357W, strain rsc2, hits give low values 0.975 | locus YLR370C, strain arc18, hits give low values 0.998 | locus YLR384C, strain iki3, hits give low values 0.992 | locus YML120C, strain ndi1, hits give low values 0.989 | locus YMR058W, strain fet3, hits give low values 0.999 | locus YMR125W, strain sto1, hits give low values 0.987 | locus YMR129W, hits give low values 0.997 | locus YMR205C, strain PFK2, hits give low values 0.986 | locus YMR231W, strain pep5, hits give low values 0.996 | locus YMR307W, strain GAS1, hits give low values 0.986 | locus YNL071W, strain lat1, hits give low values 1.02 | locus YNL175C, strain NOP13, hits give low values 1.02 | locus YNL183C, strain NPR1, hits give low values 0.915 | locus YNL197C, strain WHI3, hits give low values 0.994 | locus YNL209W, strain ssb2, hits give low values 0.998 | locus YNL224C, strain SQS1, hits give low values 1 | locus YNL248C, strain rpa49, hits give low values 1.01 | locus YNL322C, strain KRE1 (second series), hits give low values 0.99 | locus YNL322C, strain KRE1, hits give low values 1.01 | locus YNR049C, strain mso1, hits give low values 0.989 | locus YOR001W, strain rrp6, hits give low values 0.994 | locus YOR070C, strain gyp1, hits give low values 0.999 | locus YOR080W, strain dia2, hits give low values 0.989 | locus YOR083W, strain WHI5 (second series), hits give low values 0.996 | locus YOR083W, strain WHI5, hits give low values 1 | locus YOR106W, strain vam3, hits give low values 1.02 | locus YOR231W, strain MKK1, hits give low values 0.983 | locus YOR265W, strain rbl2, hits give low values 0.988 | locus YOR270C, strain vph1, hits give low values 0.999 | locus YOR290C, strain snf2, hits give low values 0.992 | locus YPL051W, strain arl3, hits give low values 0.989 | locus YPL055C, strain LGE1, hits give low values 0.996 | locus YPL078C, strain atp4, hits give low values 0.994 | locus YPL106C, strain sse1, hits give low values 0.995 | locus YPL240C, strain hsp82, hits give low values 0.995 | locus YPL241C, strain CIN2, hits give low values 0.995 | locus YPL256C, strain CLN2, hits give low values 0.959
